Measured values published in the supplement of paper PMC6555819.

What follows are sequences tested on PXR:RXRa (NR concentration 270 nM, RXRa partner concentration 90 nM) (assay: PBM binding z-score (relative to random genomic background probes); higher = stronger binding; sequences stand for … in GC…GCGATTGACAGCGTAGAATGAAGG).
Summary of the method: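 Random background probes are the reference for binding z-scores. These scores derive from regression-normalized fluorescence on custom Agilent 4×180K protein-binding microarrays incubated 1 h with ligand-free nuclear receptor dimers. Binding was detected with antibodies against each partner (one per run).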

Sequence	PBM binding z-score
CAAACTAGGTTAAGAGGTCAAAGTCCGCTTCCCG	5.64
CGTCCAAGGTCAGCAGGTCCGTGAAAGCGACGTG	2.47
CGTCATAGTTCAACTAAGGTAACGTAAAGCACGC	3.86
ACCTCTAGGTAAAAGTTCAGTGAATCCCGAGGAT	1.54
GCATATAGGTAATACAAGGTGAAAGCCCGATTGT	0.437
CGAACTAGGTCATTGACAGTACAGTGAATAGTAA	1.64
AGTCAAAGTTCATTAGGTAACGTAAGATTCAGCT	4.83
TCTTGTAGATCAACCGGAGGTTAAGAAAGATCGA	0.984
CGAACTAGGTCAGAACAGGCCAGTGAAGGATGAT	0.505
ATCTCTAGGTAAGACTCAGTTCAGTTAAGAACGC	1.11
AGAATGAGCTTACCAAAGATCAGGGAAACGCTTG	-0.428
GATACAGGATCAAGGCCAGAGTACGCGTATTGAT	-0.253
CGAACTAGGTCAGAACAGGACTGTGAAGGATGAT	0.118
GCTGCTAGGGCAACTGATGGTCAGCTAAAGCTCG	-0.816
CTCGAAAGGTCGTGCTCGGGTGAGTATACCAAAC	3.15
GCTTGTAGATCAAGGTTAAGACAGACTAAGCTAA	0.721
TCTATTAGCTGATTAGGGCAACCGAAACAGCGGA	-0.0443
ACTTACGGGTCAAAGAGGTTATAGCACGCGTATA	4.91
TCTAGTTGGTCAAAGGACACACACTCGAAATGCG	0.659
GCTGCTAGCTCAGGTTGGTCAGCTAACGGGTACG	-0.81

Sequence	PBM binding z-score
GCTGCTAGGTCAACTGATGGGCAGCTAAAGCTCG	1.1
CGGACTGGGGCATAAGGTTACCATAAGCCAGCCC	0.635
CCTACTGGGCCAAAGGTCATTGCTTCCAATGCTC	5.39
TCTATCAGTTGATTAGGGCAACCGAAACAGCGGA	0.154
TCGAGTAGGTGAGGGGCATTCAGAATGGCGTCGA	0.21
CCGAATGGGGCATAAGGTTACCATAAGCCAGCCC	0.477
CGTCCAAGGTCAATGCTAGGTCCGTGAAAGCATT	3.8
CCGACTGGGGCAGAAAGGTTATCATACCATCCGG	0.873
AGAATGAGGTTACCAAAGAGCAGGGAAACGCTTG	1.05
TCTTGTAGAGCAGCAGGTTAAGAAAGCTGGCCAA	-0.26
CAAACTAGATCACAGAGGTCAAAGTCCGTGCGTA	5.76
CCTACAGGGCCATTCAGAGGTCATTGATCATATG	5.17
CGAACTAGCTCATTGACAGGACAGTGAATAGTAA	-0.133
GGAACGAGGGCATTCGGGTTGATAGCATGGCGAT	3.69
CTCGAAAGGTCCTGCTCAGGTGAGTATACCAAAC	-0.11
AGAATGAGGATATACGTAGATCAGGGAAGAAAGT	-0.403
ATCGAAAGGTCTAGGTGAGTATAGAGAAAGGGAA	0.216
TTACCAAGGTGAGCTGAGGTCGTTGATCCAACTC	4.78
GATACAGAGTCAAGGCCAGAGTACGCGTATTGAT	-0.285
CGTCCAAGGTCAGAGAGATCAGTGAATGCCGAGT	2.74
